Test results taken from ChEMBL document CHEMBL1857833, “Screening and optimization of specific chemical series against human African Trypanosomiasis (HAT)”.
“And” between values parts separate entries of the source, which are not always exact repeats. Equal entries are not always repeated. Out of some 4,400 compounds screened, about 390 (8.9%) showed an effect of 50% or more. The sample holds strong results, similar compounds and a random draw of the others, so the mix is not that of the screen.

Test system: Trypanosoma brucei
Assay: DNDI: Inhibition of Human African Trypanosomiasis, SBRI 427, in vitro at 2 ug.mL-1
Type: functional

| SMILES | % inhibition |
| --- | --- |
| COc1cccc(-c2nc(CN(C)Cc3cc(OC)c(OC)c(OC)c3)co2)c1 | -4% |
| COc1ccc(N2CCN(Cc3coc(-c4ccccc4Cl)n3)CC2)cc1 | -8% |
| Cc1ccc(/C(=N/O)N2CCCCCC2)c(OCc2ccccn2)n1 | 28% |
| CCC(NCc1coc(-c2ccccc2Br)n1)c1ccccc1 (stereo not given) | -20% and -22% |
| COc1cccc(CN/C(=N\O)c2cccnc2Oc2c(F)cccc2F)c1 | 17% |
| CSc1ccc(Oc2nc(C)ccc2/C(=N/O)NCc2ccco2)cc1 | -3% |
| C#CC(CC)(CC)NCc1coc(-c2ccc(OC)cc2)n1 | -8% |
| Cc1ccc(/C(=N/O)NCc2c(F)cccc2F)c(Oc2cc(Cl)ccc2Cl)n1 | 35% |
| CCCN/C(=N\O)c1cccnc1Oc1ccccc1OCc1ccccc1 | -7% |
| CCOc1ccc(Oc2cc(/C(=N/O)NC3CCCC3)ccn2)cc1 | 53% |
| CCCN/C(=N\O)c1ccc(C)nc1OCc1cccc(F)c1 | 0% |
| CCC(C)(C)N/C(=N\O)c1ccc(C)nc1Oc1ccc(F)c(F)c1 | 11% |
| CC(C)c1ccc(NCc2coc(-c3ccc(F)cc3)n2)cc1 | 7% |
| CN(Cc1ccco1)/C(=N\O)c1cccnc1Oc1ccc(Cl)cc1 | 4% |
| Cc1ccc(/C(=N/O)NCCN2CCOCC2)c(Oc2cccc3ccccc23)n1 | -6% |
| CC(=O)c1ccc(N/C(=N\O)c2cccnc2Oc2ccccc2OCc2ccccc2)cc1 | -2% |
| O/N=C(/c1ccnc(Oc2ccc(F)c(Cl)c2)c1)N1CCN(c2ccccc2)CC1 | 58% |
| COc1cc(-c2nc(Cn3cnc(C)c3)co2)cc(OC)c1OC | -15% |
| CCOc1ccccc1-c1nc(CNCCC2=CCCCC2)co1 | 53% |
| CCCCN(CCC#N)Cc1coc(-c2ccc(O)cc2)n1 | -26% |
| CSc1ccc(Oc2nc(C)ccc2/C(=N/O)NCc2ccc(C)o2)cc1C | 12% |
| Oc1ccc(-c2nc(CN3CCN(Cc4ccccc4)CC3)co2)cc1 | 18% |
| CC1CCCC(NCc2coc(-c3ccccc3Br)n2)C1C (stereo not given) | 98% |
| CC1CCC(C)N1/C(=N\O)c1cccnc1Oc1ccc(F)cc1Cl (stereo not given) | 24% |
| CCOc1ccccc1-c1nc(CN(C)C(C)c2ccccc2)co1 (stereo not given) | 8% and 1% |
| COc1ccc(-c2nc(CN3CCC(C)CC3)co2)cc1 | 12% |
| Nc1cc(-c2ccccc2)n(Cc2coc(-c3ccc(OC(F)(F)F)cc3)n2)n1 | -3% |

| SMILES | % inhibition |
| --- | --- |
| COCCN(CCOC)Cc1coc(-c2ccc(C)cc2)n1 | 28% |
| COc1ccc(-c2nc(CNC(c3ccccc3)c3ccccc3)co2)cc1 | -28% |
| Cc1cn(/C(=N\O)c2ccc(C)nc2Oc2cccc(F)c2)cn1 | 0% |
| CCOc1ccccc1-c1nc(CN(CC)CCN(CC)CC)co1 | -5% |
| O/N=C(/c1ccnc(Oc2cc(Cl)ccc2Cl)c1)N1CCC=N1 | 32% |
| O/N=C(\Nc1ccccc1)c1cccnc1Oc1ccc2ccccc2c1 | 14% |
| COCCN/C(=N\O)c1cccnc1Oc1ccc(C)c2c1CCC2 | 80% |
| Cc1ccc(/C(N)=N/O)c(Oc2cccc(C(C)C)c2)n1 | 57% |
| CCOc1ccccc1CN/C(=N\O)c1ccc(C)nc1Oc1ccc(SC)c(C)c1 | -24% |
| Cc1ccc([C@@H](C)NCc2coc(-c3ccc(OC(F)(F)F)cc3)n2)cc1 | -17% |
| COc1cc(C)ccc1Oc1nc(C)ccc1/C(=N/O)NCc1ccccc1 | 99% |
| CCOc1ccc(Oc2cc(/C(=N/O)NC3CC(C)CC(C)(C)C3)ccn2)cc1 (stereo not given) | 29% |
| CSc1ccc(Oc2ccc(/C(=N/O)NC3CCC(C)CC3)cn2)cc1 (stereo not given) | 81% |
| Cc1ccccc1CN/C(=N\O)c1cccnc1Oc1c(F)cccc1F | 95% |
| CSc1ccc(Oc2nc(C)ccc2/C(=N/O)N2C(C)C=CC2C)cc1 (stereo not given) | -5% |
| Cc1ccc(/C(=N/O)N2CCCN(C)CC2)c(Oc2cc(Cl)ccc2Cl)n1 | 55% |
| CC(C)c1ccc(N/C(=N\O)c2cccnc2OCC(F)(F)F)cc1 | 1% |
| CCOc1ccccc1-c1nc(CN2CC[C@@H]3CCCC[C@@H]3C2)co1 | 16% |
| O/N=C(\NC1CCCCC1)c1ccc(Oc2ccc(Cl)cc2)nc1 | 93% |
| CCCN(Cc1coc(-c2cccs2)n1)CC1CC1 | 0% |
| CSc1ccccc1Oc1ncccc1/C(=N/O)NCc1c(F)cccc1F | 58% |
| Cn1nc(C(C)(C)C)cc1NCc1coc(-c2ccccc2Br)n1 | -43% |
| Cc1ccc(/C(=N/O)N2CCCC2)c(OCc2ccccc2C)n1 | 10% |
| Cc1ccc(/C(=N/O)NC2CCc3ccccc32)c(Oc2ccc(F)c(Cl)c2)n1 (stereo not given) | -22% |
| COCC(C)N/C(=N\O)c1ccc(Oc2ccc3ccccc3c2)nc1 (stereo not given) | 76% |
| Cc1ccc(/C(=N/O)N2c3ccccc3CCC2C)c(Oc2ccc3oc4ccccc4c3c2)n1 (stereo not given) | -9% |
| Cc1ccc(/C(=N/O)NCC2CCCCC2)c(Oc2c(F)c(F)cc(F)c2F)n1 | 12% |

| SMILES | % inhibition |
| --- | --- |
| Cc1cccc(Oc2ccc(/C(=N/O)NC3CCc4ccccc43)cn2)c1 (stereo not given) | 10% |
| Cc1ccc(CN/C(=N\O)c2ccc(Oc3cc(Cl)ccc3Cl)nc2)o1 | 9% |
| COc1cc(CNCc2coc(-c3cccs3)n2)cc(OC)c1 | -7% |
| CC(C)(C)c1ccc(-c2nc(CNCC3CC3)co2)cc1 | 99% |
| Cc1cc(Oc2ncccc2/C(N)=N/O)cc(C(C)C)c1 | 20% |
| CC(C)(C)COc1ncccc1/C(=N/O)n1ccnc1 | 30% |
| O/N=C(\NCc1c(F)cccc1F)c1ccnc(Oc2cccc3c2CCCC3)c1 | 37% |
| O/N=C(\NC1CCc2ccccc21)c1ccc(Oc2ccc(-n3ccnc3)cc2)nc1 (stereo not given) | -1% |
| FC(F)(F)c1ccc(-c2nc(CN3CCN(c4ncccn4)CC3)co2)cc1 | 4% |
| COc1ccc(-c2nc(CNCCc3ccccc3OC)co2)cc1 | -4% |
| O/N=C(\NCc1cccs1)c1cccnc1Oc1ccc2oc3ccccc3c2c1 | 75% |
| Cc1ccc(Oc2ncccc2/C(=N/O)N2CCC3CCCCC3C2)c2c1CCC2 (stereo not given) | -7% |
| CC(C)COc1ncccc1/C(=N/O)NC1CCN(Cc2ccccc2)C1 (stereo not given) | -2% |
| COc1ccc(OC)c(NCc2coc(-c3ccccc3C)n2)c1 | 8% |
| COc1ccc(Oc2cc(/C(=N/O)N3CCC=N3)ccn2)cc1 | 39% |
| CCN(Cc1coc(-c2ccc(C(F)(F)F)cc2)n1)c1ccccc1 | 4% |
| Fc1ccccc1-c1nc(CNc2ccccc2)co1 | 13% |
| CC(C)COc1ncccc1/C(=N/O)NCc1c(F)cccc1F | -9% |
| COc1ccc(Oc2ncccc2/C(=N/O)NCc2ccccc2C)cc1 | 85% |
| FC(F)(F)c1ccc(-c2nc(CNc3cc[nH]n3)co2)cc1 | 40% |
| O/N=C(/c1ccc(Oc2ccc(Cl)cc2)nc1)N1CCC2CCCCC2C1 (stereo not given) | 99% |
| CCOc1ccccc1-c1nc(CN(CCOC)C(C)C)co1 | 1% |
| Cc1ccc(/C(=N/O)N2C(C)CCCC2C)c(Oc2cccc(F)c2)n1 (stereo not given) | 15% |
| O/N=C(\NCc1ccccc1)c1cccnc1Oc1cc(Cl)ccc1Cl | 100% |
| Cc1ccc(N2CCN(Cc3coc(-c4ccccc4F)n3)CC2)c(C)c1 | -17% |
| Cc1cn(Cc2coc(-c3ccc(C(F)(F)F)cc3)n2)c(C)n1 | 2% |
| O/N=C(\NC1CCN(Cc2ccccc2)C1)c1cccnc1Oc1ccccc1Cl (stereo not given) | 2% |

| SMILES | % inhibition |
| --- | --- |
| Cc1ccc(/C(=N/O)NC2CCCC2)c(OCC2CCCCC2)n1 | 12% |
| Cc1cc(Oc2ccc(/C(=N/O)NCC3CC3)cn2)cc(C(C)C)c1 | 97% |
| CCOC(=O)C1CCCCN1Cc1coc(-c2ccccc2C)n1 (stereo not given) | 1% |
| COc1cccc(OC)c1CNCc1coc(-c2ccc(C(C)(C)C)cc2)n1 | 100% |
| FC(F)(F)c1cccc(N2CCN(Cc3coc(-c4cccc5ccccc45)n3)CC2)c1 | 6% |
| Cc1cn(Cc2coc(-c3ccc(F)cc3)n2)cn1 | 9% |
| COc1ccc(-c2nc(CN3CCCCC3C)co2)cc1 (stereo not given) | 12% |
| COc1cc(CNCc2coc(-c3ccc(O)cc3)n2)cc(OC)c1 | 8% |
| COc1ccc(Oc2cc(/C(=N/O)N3CCN(c4ccccc4)CC3)ccn2)cc1 | 22% |
| CC1CC(N/C(=N\O)c2cccnc2Oc2c(F)c(F)cc(F)c2F)CC(C)(C)C1 (stereo not given) | -10% |
| CC(C)COc1ncccc1/C(=N/O)Nc1ccc(C(C)C)cc1 | 2% |
| CCOc1ccccc1CN/C(=N\O)c1cccnc1OCc1cccc(F)c1 | 72% |
| COc1cccc(-c2nc(CN3CCCCCCC3)co2)c1 | 31% |
| Cc1cccc(Oc2ncccc2/C(=N/O)N2CCOCC2)c1C | 10% |
| CCOc1ccc(Oc2cc(/C(=N/O)NC3CCc4ccccc43)ccn2)cc1 (stereo not given) | 29% |
| CCOc1ccc(-c2nc(CN(C)CCc3ccccc3)co2)cc1 | 10% |
| Cn1nc(C(C)(C)C)cc1NCc1coc(-c2cccc3ccccc23)n1 | 25% |
| CCOc1ccc(-c2nc(CN3CCc4cc(OC)c(OC)cc4C3C(C)C)co2)cc1 (stereo not given) | 15% |
| CC(C)c1ccc(Oc2ncccc2/C(=N/O)NCc2ccco2)cc1 | 96% |
| COc1ccc(Oc2nc(C)ccc2/C(=N/O)N2CCC=N2)cc1 | 8% |
| COc1ccc(CNCc2coc(-c3ccccc3C)n2)c(OC)c1 | 5% |
| CCN(Cc1coc(-c2ccccc2C)n1)c1ccc2c(c1)OCO2 | 13% |
| Brc1ccccc1-c1nc(CNCCN2CCCCC2)co1 | -1% |
| Cc1ccccc1-c1nc(CN(C)Cc2ccccc2)co1 | -2% |
